Inconclusive results are not listed. Activity calls are given as the source filed them. Calls follow the shape of the dose curve; as a rule, active = well fitted curve in the direction sought with a large enough effect; inconclusive = small, poorly fitted or top-dose-only effect, or another doubt; inactive = no such curve, though single readings can be large; an effect the other way counts as inactive or inconclusive.
Legend:
[1] = Quantitative High-Throughput drug screen in 47 multiple myeloma cell lines against the NCATS MIPE library collection: FR4_PLB cell viability assay (AID 1918924; also: nearly all actives have a fitted effect of over 35% in size; also: potency is read from the fitted curve at half-maximal effect); conditions: FR4_PLB myeloma cells viability, CellTiter-Glo ATP, 48 h; series mostly up to 45.8 µM
Outline: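 Primary qHTS used for cherry-picking: cells at 500/well, library compounds for 48 h (37C, 5% CO2), luminescent ATP assay.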

[2] = Quantitative High-Throughput drug screen in 47 multiple myeloma cell lines against the NCATS MIPE library collection: Delta47_JCRB cell viability assay (AID 1918925; also: nearly all actives have a fitted effect of over 45% in size; also: potency is read from the fitted curve at half-maximal effect); conditions: Delta47 myeloma viability, CellTiter-Glo ATP, 48 h; series mostly up to 45.8 µM
Outline: (§1)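 Myeloma cell lines, 500 cells per well, exposed to MIPE 4.0 library compounds for 48 h at 37C, 5% CO2. Viability from ATP by CellTiter-Glo luminescence; normalised to DMSO (100%) and media-only (0%) wells.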

[3] = Quantitative High-Throughput drug screen in 47 multiple myeloma cell lines against the NCATS MIPE library collection: EJM_DSMZ cell viability assay (AID 1918926; also: nearly all actives have a fitted effect of over 30% in size; also: potency is read from the fitted curve at half-maximal effect); conditions: EJM myeloma cell viability, CellTiter-Glo ATP, 48 h; series mostly up to 45.8 µM
Outline: as §1

[4] = Quantitative High-Throughput drug screen in 47 multiple myeloma cell lines against the NCATS MIPE library collection: AMO1_DSMZ cell viability assay (AID 1918927; also: nearly all actives have a fitted effect of over 30% in size; also: potency is read from the fitted curve at half-maximal effect); conditions: AMO1 myeloma cells viability, CellTiter-Glo ATP luminescence, 48 h; series mostly up to 45.8 µM
Outline: as §1

[5] = Quantitative High-Throughput drug screen in 47 multiple myeloma cell lines against the NCATS MIPE library collection: ARP1_JJKsccF8 cell viability assay (AID 1918928; also: nearly all actives have a fitted effect of over 40% in size; also: potency is read from the fitted curve at half-maximal effect); conditions: ARP1 myeloma cells viability, CellTiter-Glo ATP, 48 h; series mostly up to 45.8 µM
Outline: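 Myeloma cells, 500 per well, were exposed to MIPE 4.0 drugs by pin transfer for 48 h at 37 °C, 5% CO2. Viability was read as ATP luminescence with CellTiter-Glo, normalised to DMSO-only (100%) and medium-only (0%) wells.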

[6] = Primary fluorescence-based thiol-reactive (MSTI) qHTS assay for identification of artifact compounds. (AID 1845221); conditions: MSTI thiol-reactivity probe, 1 h; series mostly up to 53.8 µM;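 also: thiol-reactive compounds lower the probe fluorescence signal; nearly all actives have a fitted effect of over 65% in size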
Outline: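 A multi-concentration qHTS design tested compounds against 4 uM MSTI, pH 7.4 phosphate-buffered saline. Plates were protected from light for 1 h at room temperature before imaging fluorescence.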

[7] = Primary redox qHTS assay for identification of artifact compounds. (AID 1845223); conditions: Amplex Red/HRP redox cycling with DTT, fluorescence; series mostly up to 53.8 µM
Outline: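 Amplex Red (25 uM) and HRP (250 mU/mL) in HBSS, with compounds for 15 min, then 250 uM DTT for 30 min, room temperature, dark. Fluorescence 525/598 nm read; normalized to DMSO and 10 uM DA3003; Hill fit.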

Row | SMILES | Potency [1] | Potency [2] | Potency [3] | Potency [4] | Potency [5] | Potency [6] | Potency [7]
1 | CC(=O)O[C@]1(C(C)=O)CC[C@H]2[C@@H]3C=C(C)C4=CC(=O)CC[C@]4(C)[C@@H]3CC[C@@]21C | inactive | 8.33 µM (active) | inactive | 8.33 µM (active) |  |  | 
2 | O=C(O)C[C@H](O)C[C@H](O)C=Cc1c(C2CC2)nc2ccccc2c1-c1ccc(F)cc1 | 10.5 µM (active) | 8.33 µM (active) | inactive | 9.35 µM (active) | 13.2 µM (active) |  | 
3 | CC(C)(N)c1ccc(-c2nc3ccccc3nc2-c2ccccc2)cc1 |  | 5.9 µM (active) | 23.5 µM (active) | 14.8 µM (active) |  | inactive | inactive
4 | O=C(O)C=Cc1ccc(Cn2ccnc2)cc1 | inactive | inactive | inactive | 0.372 µM (active) |  |  | 
5 | CC(C=CC(=O)NO)=C[C@@H](C)C(=O)c1ccc(N(C)C)cc1 | 0.332 µM (active) | 0.235 µM (active) | 0.469 µM (active) | 0.235 µM (active) | 0.209 µM (active) |  | 
6 | COc1cccc2c1C(=O)c1c(O)c3c(c(O)c1C2=O)C[C@@](O)(C(=O)CO)C[C@H]3O[C@H]1C[C@H](N)[C@H](O)[C@H](C)O1 | 0.264 µM (active) | 0.148 µM (active) | 0.209 µM (active) | 1.05 µM (active) | 0.332 µM (active) |  | 
7 | CC(=O)NCC(=O)N1[C@H]2CC[C@H]1c1cc(Nc3ncc(C(F)(F)F)c(NC4CCC4)n3)ccc12 | 9.35 µM (active) | 0.662 µM (active) | 7.43 µM (active) | 0.235 µM (active) | 4.69 µM (active) |  | 
8 | CC(=O)N[C@H]1[C@@H]([C@H](O)[C@H](O)CO)OC(C(=O)O)=C[C@@H]1N=C(N)N | inactive | inactive | inactive | inactive | inactive |  | 

Source: PubChem BioAssay (NCATS)
